# In PubChem BioAssay (NCATS):
# A number with no mark means an inactive call. Results filed as inconclusive are left out. A call without a number means that no potency is given here. The source made the active and inactive calls. Calls follow the shape of the dose curve; as a rule, active = well fitted curve in the direction sought with a large enough effect; inconclusive = small, poorly fitted or top-dose-only effect, or another doubt; inactive = no such curve, though single readings can be large; an effect the other way counts as inactive or inconclusive.
# Legend:
# [1] = qHTS for Inhibitors of Plasmodium falciparum (CP250) proliferation (AID 504320); conditions: P. falciparum CP250 in erythrocytes, SYBR Green DNA, 72 h; series mostly up to 6.7 µM
# Procedure, shortened: (§1)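 Parasite growth measured as SYBR Green DNA fluorescence (ex 485, em 535 nm) after overnight lysis following 72 h culture at 37 °C, 0.3% parasitemia, 2.5% hematocrit. Values normalized against DMSO and 0.29 uM artemisinin controls, with plate-stack correction.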
# [2] = qHTS for Inhibitors of Plasmodium falciparum (7G8) proliferation (AID 504316); also: nearly all actives have a fitted effect of over 65% in size; also: potency is read from the fitted curve at half-maximal effect; conditions: P. falciparum 7G8 in erythrocytes, SYBR Green DNA, 72 h; series mostly up to 6.7 µM
# Procedure, shortened: as §1
# [3] = qHTS for Inhibitors of Plasmodium falciparum (HB3) proliferation (AID 504318); also: nearly all actives have a fitted effect of over 60% in size; also: potency is read from the fitted curve at half-maximal effect; conditions: P. falciparum HB3 in erythrocytes, SYBR Green DNA, 72 h; series mostly up to 7.21 µM
# Procedure, shortened: as §1
# [4] = qHTS for Inhibitors of Plasmodium falciparum (GB4) proliferation (AID 504315); also: nearly all actives have a fitted effect of over 50% in size; conditions: P. falciparum GB4 in erythrocytes, SYBR Green DNA, 72 h; series mostly up to 6.7 µM
# Procedure, shortened: as §1
# [5] = target: Cytochrome P450 3A4 (Homo sapiens) (UniProt P08684); test: qHTS Assay for Activators of Cytochrome P450 3A4 (AID 885); conditions: recombinant CYP3A4, Luciferin-PPXE luminescence, 60 min; series mostly up to 57.1 µM; also: nearly all actives have a fitted effect of over 65% in size
# Sequence of Cytochrome P450 3A4 (Homo sapiens) (P08684 whole entry, looked up): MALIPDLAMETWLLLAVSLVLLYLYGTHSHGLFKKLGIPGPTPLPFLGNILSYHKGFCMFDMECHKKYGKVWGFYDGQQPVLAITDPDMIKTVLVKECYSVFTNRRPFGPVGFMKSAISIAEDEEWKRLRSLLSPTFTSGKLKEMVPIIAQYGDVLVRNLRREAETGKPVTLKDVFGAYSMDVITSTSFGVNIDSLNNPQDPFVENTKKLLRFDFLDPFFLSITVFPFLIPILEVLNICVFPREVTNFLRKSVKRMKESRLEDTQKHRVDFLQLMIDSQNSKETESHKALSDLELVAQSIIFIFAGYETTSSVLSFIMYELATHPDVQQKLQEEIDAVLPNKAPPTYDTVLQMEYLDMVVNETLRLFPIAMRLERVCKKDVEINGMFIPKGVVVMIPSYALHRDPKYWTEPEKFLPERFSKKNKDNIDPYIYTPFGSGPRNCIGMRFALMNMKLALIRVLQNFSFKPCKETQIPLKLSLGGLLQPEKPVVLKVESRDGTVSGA
# Procedure, shortened: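 Human CYP3A4 dealkylates Luciferin-PPXE to luciferin, which luciferase detection converts to light. Substrate was at its KM (25uM), buffer 200mM KPO4, reaction 60 min at RT.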
# [6] = target: Cytochrome P450 2D6 (Homo sapiens) (UniProt P10635); test: qHTS Assay for Inhibitors and Substrates of Cytochrome P450 2D6 (AID 891); conditions: recombinant CYP2D6, luciferin-ME EGE luminescence; series mostly up to 11.4 µM;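 also: luciferin methyl ether substrate demethylated by CYP2D6 with NADPH regeneration; nearly all actives have a fitted effect of over 60% in size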
# Sequence of Cytochrome P450 2D6 (Homo sapiens) (P10635 whole entry, looked up): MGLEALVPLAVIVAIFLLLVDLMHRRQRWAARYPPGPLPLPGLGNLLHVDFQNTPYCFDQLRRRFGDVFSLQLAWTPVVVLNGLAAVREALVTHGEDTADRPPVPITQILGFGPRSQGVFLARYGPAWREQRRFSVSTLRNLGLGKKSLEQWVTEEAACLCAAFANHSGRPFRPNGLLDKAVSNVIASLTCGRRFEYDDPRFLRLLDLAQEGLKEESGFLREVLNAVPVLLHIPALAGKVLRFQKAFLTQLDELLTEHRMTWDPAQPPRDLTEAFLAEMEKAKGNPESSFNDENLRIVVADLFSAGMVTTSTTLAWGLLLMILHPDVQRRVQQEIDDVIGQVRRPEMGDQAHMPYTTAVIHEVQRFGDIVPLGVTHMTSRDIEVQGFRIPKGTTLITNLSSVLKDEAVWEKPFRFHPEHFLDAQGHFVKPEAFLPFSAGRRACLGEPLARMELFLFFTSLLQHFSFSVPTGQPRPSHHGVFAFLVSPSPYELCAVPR
# Procedure, shortened: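 Luminescent read-out of luciferin formed by 5 nM human CYP2D6 demethylating 30 uM Luciferin-ME EGE (Km level) over 60 min at room temperature after NADPH regeneration addition. Data normalized to full inhibition by 1.43 uM quinidine.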
# [7] = target: Cytochrome P450 2C19 (Homo sapiens) (UniProt P33261); test: qHTS Assay for Inhibitors and Substrates of Cytochrome P450 2C19 (AID 899); conditions: recombinant CYP2C19, luciferin-H EGE luminescence; series mostly up to 11.4 µM; also: nearly all actives have a fitted effect of over 60% in size
# Sequence of Cytochrome P450 2C19 (Homo sapiens) (P33261 whole entry, looked up): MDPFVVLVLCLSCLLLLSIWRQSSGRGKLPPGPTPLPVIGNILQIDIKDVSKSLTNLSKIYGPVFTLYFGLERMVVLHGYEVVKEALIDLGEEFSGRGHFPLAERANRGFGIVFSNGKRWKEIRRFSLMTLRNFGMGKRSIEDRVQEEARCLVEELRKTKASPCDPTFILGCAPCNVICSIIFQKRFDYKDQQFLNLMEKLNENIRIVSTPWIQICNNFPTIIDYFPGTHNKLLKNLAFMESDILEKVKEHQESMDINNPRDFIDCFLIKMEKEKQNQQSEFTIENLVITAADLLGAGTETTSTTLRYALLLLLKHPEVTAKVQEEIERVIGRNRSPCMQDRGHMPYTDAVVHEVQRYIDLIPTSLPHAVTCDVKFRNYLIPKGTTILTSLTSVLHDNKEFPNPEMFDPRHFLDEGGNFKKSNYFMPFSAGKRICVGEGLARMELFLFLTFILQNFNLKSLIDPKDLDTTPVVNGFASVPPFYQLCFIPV
# Procedure, shortened: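 5 nM human CYP2C19 with 10uM Luciferin-H EGE (at KM) in 50mM KPO4, compound preincubated 10 min at 37C, then NADPH regeneration for 60 min at 37C. Luciferin read by luminescence after detection reagent; normalized to 57uM ketoconazole as full inhibition.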
structure (smiles),measurement,setting,value
C#CCCCON=C1C[C@@H](O)[C@@H](O)[C@@H]2[C@H]3C(=O)N([C@@H](C)c4ccccc4)C(=O)[C@@H]3CC[C@H]12,Potency,[1],inactive
COC(=O)C1=C(C(=O)OC)[C@@H]2Nc3ccccc3[C@@]23C[C@@H](C(=O)OC)N(C(=O)c2cccs2)C3=N1,Potency,[2],inactive
same,Potency,[1],inactive
COCOc1c2c(c(OCOC)c3c(OCOC)cccc13)C(=NNS(C)(=O)=O)C1=C2CCCC1,Potency,[2],1690 nM (active)
same,Potency,[1],inactive
COc1ccc(-c2nc(-c3ccccc3)c(Nc3ccc4ccccc4c3)o2)cc1,Potency,[3],1690 nM (active)
COC(=O)C1=C(C(=O)OC)[C@@H]2N(C)c3ccc(OC)cc3[C@@]23C[C@@H](C(=O)OC)N(S(=O)(=O)c2c(C)noc2C)C3=N1,Potency,[4],inactive
same,Potency,[3],inactive
same,Potency,[1],inactive
C[C@H]1Cc2c(-c3ccccc3)nc3c(c2CO1)CN(C(=O)NCCc1c[nH]c2ccccc12)CC3,Potency,[2],inactive
same,Potency,[3],inactive
same,Potency,[1],inactive
CCCCCC(=O)c1cc(CC(C(=O)OC)C(=O)OC)cc2cc(OC)c(OC)cc12,"activity change, positive = activation",[5],-51.6% [at 11.4 µM]
same,Potency,[6],inactive
same,Potency,[7],inactive
same,Potency,[4],inactive
same,Potency,[2],inactive
same,Potency,[1],inactive
